Test results as given in publication PMC7862700, “An all-to-all approach to the identification of sequence-specific readers for epigenetic DNA modifications on cytosine”.

Columns and labels:
Assay in all cases: DAPPL (digital affinity profiling via proximity ligation, sequencing); 10 mM Tris-HCl pH 7.5, 50 mM NaCl, 1 mM DTT, 4% glycerol, room temperature, 30 min; GST-TFs on glutathione beads, 16-mer random dsDNA library, 0.1% formaldehyde crosslink after washing; high values mean tight binding
Settings in all cases: protein: recombinant; tags: N-terminal GST; dsDNA, one strand shown
[1] = biological target: T1, FLI1 (Homo sapiens, UniProt Q01543 1-452)
T1 sequence: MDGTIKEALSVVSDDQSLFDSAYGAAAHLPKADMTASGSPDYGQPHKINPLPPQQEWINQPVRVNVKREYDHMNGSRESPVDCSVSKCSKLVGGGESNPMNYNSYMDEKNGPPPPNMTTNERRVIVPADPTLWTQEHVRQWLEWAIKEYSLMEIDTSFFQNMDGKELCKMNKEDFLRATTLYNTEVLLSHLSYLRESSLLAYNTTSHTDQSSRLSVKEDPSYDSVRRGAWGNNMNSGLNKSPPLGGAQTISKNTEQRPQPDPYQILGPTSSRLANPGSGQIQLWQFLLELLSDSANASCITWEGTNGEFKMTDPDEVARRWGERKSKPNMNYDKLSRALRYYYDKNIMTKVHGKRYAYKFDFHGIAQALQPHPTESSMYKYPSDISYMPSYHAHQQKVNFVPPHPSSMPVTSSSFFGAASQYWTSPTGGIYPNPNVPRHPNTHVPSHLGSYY
Summary of the method: (§1)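 Binding signal is defined as a hexamer's read frequency for one factor over its frequency for the tag-only sample. To obtain reads, GST-fused human transcription factors were expressed in yeast, captured on glutathione beads, barcoded with DNA and pooled with that sample. Pools met 200 nmole of a 16-mer random double-stranded DNA library in Tris/NaCl/DTT/glycerol buffer for 30 min at room temperature before washing, 0.1% formaldehyde crosslinking, proximity ligation (BsaI/T4 ligase, 1 h, 37 °C), PCR and Illumina NextSeq500 sequencing.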

[2] = biological target: T2, ELK1 (Homo sapiens, UniProt P19419 1-428)
T2 sequence: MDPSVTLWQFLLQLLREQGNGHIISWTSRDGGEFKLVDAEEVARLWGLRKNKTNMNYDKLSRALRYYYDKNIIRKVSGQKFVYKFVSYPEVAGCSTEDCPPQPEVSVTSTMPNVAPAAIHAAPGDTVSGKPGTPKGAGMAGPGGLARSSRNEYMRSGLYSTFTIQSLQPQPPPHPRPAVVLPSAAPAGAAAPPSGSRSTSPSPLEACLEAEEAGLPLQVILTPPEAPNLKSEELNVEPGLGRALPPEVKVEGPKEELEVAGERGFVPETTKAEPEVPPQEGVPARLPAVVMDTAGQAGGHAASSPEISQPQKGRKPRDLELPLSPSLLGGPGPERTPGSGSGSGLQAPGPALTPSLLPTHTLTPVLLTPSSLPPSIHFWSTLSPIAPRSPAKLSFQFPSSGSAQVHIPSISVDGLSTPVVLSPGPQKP
Summary of the method: as §1

[3] = biological target: T3, GABPA (Homo sapiens, UniProt Q06546 1-454)
T3 sequence: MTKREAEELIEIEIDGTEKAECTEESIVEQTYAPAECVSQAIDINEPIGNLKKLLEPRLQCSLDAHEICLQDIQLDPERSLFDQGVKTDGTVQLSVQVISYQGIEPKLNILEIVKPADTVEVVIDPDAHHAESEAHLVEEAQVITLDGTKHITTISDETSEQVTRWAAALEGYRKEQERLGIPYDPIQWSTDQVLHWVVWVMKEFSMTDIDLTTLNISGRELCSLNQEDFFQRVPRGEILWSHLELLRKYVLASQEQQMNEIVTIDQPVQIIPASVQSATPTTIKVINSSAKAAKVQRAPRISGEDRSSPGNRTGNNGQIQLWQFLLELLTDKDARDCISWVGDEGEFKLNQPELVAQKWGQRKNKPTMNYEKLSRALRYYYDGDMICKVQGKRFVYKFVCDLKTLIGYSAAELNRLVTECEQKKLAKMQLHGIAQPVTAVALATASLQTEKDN
Summary of the method: as §1

[4] = biological target: T4, ERG (Homo sapiens, UniProt P11308 1-479)
T4 sequence: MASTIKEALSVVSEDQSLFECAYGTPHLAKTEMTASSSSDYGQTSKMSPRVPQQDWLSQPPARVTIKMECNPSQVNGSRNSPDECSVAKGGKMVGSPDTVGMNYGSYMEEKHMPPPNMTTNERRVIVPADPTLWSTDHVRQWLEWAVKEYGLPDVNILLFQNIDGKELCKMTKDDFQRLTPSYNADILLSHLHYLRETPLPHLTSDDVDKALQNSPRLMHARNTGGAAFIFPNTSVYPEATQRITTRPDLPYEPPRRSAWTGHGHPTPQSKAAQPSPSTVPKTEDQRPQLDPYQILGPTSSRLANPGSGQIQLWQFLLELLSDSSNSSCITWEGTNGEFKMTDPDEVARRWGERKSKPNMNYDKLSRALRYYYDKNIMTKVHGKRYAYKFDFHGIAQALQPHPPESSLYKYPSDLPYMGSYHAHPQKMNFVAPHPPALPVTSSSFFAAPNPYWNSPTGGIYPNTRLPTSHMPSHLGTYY
Summary of the method: as §1

[5] = biological target: ELF1 (Homo sapiens, UniProt P32519 1-619)
ELF1, sequence (P32519 whole entry): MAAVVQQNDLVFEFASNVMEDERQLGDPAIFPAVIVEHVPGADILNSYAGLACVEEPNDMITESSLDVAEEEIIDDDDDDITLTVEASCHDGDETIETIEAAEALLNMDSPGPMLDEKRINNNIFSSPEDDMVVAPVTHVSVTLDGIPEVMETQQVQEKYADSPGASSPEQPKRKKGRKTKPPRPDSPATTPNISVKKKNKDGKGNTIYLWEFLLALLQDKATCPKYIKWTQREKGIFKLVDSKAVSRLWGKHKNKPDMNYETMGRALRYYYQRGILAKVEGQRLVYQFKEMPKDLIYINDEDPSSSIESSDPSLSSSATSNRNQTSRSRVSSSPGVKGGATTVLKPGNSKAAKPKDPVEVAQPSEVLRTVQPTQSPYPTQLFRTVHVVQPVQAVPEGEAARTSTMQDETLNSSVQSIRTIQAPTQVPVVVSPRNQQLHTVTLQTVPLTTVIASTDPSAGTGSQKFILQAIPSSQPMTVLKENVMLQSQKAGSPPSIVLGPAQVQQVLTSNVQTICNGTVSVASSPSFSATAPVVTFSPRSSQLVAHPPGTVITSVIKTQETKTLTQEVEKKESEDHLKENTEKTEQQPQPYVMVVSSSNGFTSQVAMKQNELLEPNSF
Summary of the method: as §1

[6] = biological target: T5, EHF (Homo sapiens, UniProt Q9NZC4 1-300)
T5 sequence: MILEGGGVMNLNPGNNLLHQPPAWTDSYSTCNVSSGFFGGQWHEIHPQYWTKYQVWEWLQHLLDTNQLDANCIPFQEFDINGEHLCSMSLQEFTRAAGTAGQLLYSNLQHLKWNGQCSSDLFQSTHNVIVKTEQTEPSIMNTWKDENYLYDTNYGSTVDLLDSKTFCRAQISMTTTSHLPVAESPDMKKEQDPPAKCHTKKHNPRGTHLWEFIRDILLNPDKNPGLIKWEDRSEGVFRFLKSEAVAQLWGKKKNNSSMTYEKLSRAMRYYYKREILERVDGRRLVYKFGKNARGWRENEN
Summary of the method: as §1

[7] = biological target: SPI1 (Homo sapiens, UniProt P17947 1-270)
Summary of the method: as §1

[8] = biological target: SPIB (Homo sapiens, UniProt Q01892 1-262)
SPIB, sequence (Q01892 whole entry): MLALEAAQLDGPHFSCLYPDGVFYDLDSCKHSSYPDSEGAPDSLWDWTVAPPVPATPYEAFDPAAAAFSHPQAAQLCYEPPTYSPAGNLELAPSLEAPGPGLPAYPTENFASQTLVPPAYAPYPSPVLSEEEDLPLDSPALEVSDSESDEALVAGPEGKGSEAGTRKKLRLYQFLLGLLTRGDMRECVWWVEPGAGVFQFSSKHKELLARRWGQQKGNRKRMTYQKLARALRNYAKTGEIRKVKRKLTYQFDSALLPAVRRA
Summary of the method: as §1

[9] = biological target: T6, ELK3 (Homo sapiens, UniProt P41970 1-407)
T6 sequence: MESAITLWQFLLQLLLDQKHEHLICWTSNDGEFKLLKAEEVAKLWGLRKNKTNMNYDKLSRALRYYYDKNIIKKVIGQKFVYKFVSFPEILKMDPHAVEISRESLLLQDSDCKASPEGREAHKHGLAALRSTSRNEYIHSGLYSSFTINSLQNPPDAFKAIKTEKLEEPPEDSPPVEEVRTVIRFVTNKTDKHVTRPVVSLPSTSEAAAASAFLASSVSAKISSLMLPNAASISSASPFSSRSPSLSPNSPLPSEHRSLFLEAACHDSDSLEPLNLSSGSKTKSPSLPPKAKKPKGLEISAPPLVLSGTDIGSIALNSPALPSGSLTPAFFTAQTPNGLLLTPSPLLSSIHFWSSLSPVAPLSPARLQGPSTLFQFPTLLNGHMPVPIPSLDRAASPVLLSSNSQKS
Summary of the method: as §1

With ATAGCA the binding signal [1] was 1.17 fold enrichment (6-mer frequency, TF over GST control), the binding signal [2] was 1.14 fold enrichment (6-mer frequency, TF over GST control) and the binding signal [3] was 1.19 fold enrichment (6-mer frequency, TF over GST control). For the same sequence, the binding signal [4] was 1.19 fold enrichment (6-mer frequency, TF over GST control), the binding signal [5] was 1.14 fold enrichment (6-mer frequency, TF over GST control) and the binding signal [6] was 1.13 fold enrichment (6-mer frequency, TF over GST control). For the same sequence, the binding signal [7] was 1.11 fold enrichment (6-mer frequency, TF over GST control), the binding signal [8] was 1.18 fold enrichment (6-mer frequency, TF over GST control) and the binding signal [9] was 1.15 fold enrichment (6-mer frequency, TF over GST control).

For GCTCGA, the binding signal [1] was 1.22 fold enrichment (6-mer frequency, TF over GST control), the binding signal [2] was 1.12 fold enrichment (6-mer frequency, TF over GST control) and the binding signal [3] was 1.15 fold enrichment (6-mer frequency, TF over GST control). For the same sequence, the binding signal [4] was 1.2 fold enrichment (6-mer frequency, TF over GST control), the binding signal [5] was 1.21 fold enrichment (6-mer frequency, TF over GST control) and the binding signal [6] was 1.19 fold enrichment (6-mer frequency, TF over GST control). For the same sequence, the binding signal [7] was 1.22 fold enrichment (6-mer frequency, TF over GST control), the binding signal [8] was 1.24 fold enrichment (6-mer frequency, TF over GST control) and the binding signal [9] was 1.13 fold enrichment (6-mer frequency, TF over GST control).

For TCCCAG, the binding signal [1] was 1.05 fold enrichment (6-mer frequency, TF over GST control), the binding signal [2] was 1.09 fold enrichment (6-mer frequency, TF over GST control) and the binding signal [3] was 1.08 fold enrichment (6-mer frequency, TF over GST control). For the same sequence, the binding signal [4] was 1.07 fold enrichment (6-mer frequency, TF over GST control), the binding signal [5] was 1.08 fold enrichment (6-mer frequency, TF over GST control) and the binding signal [6] was 1.1 fold enrichment (6-mer frequency, TF over GST control). The binding signal [7] was 1.11 fold enrichment (6-mer frequency, TF over GST control), the binding signal [8] was 1.08 fold enrichment (6-mer frequency, TF over GST control) and the binding signal [9] was 1.11 fold enrichment (6-mer frequency, TF over GST control).

With GTTAAG the binding signal [1] was 1.04 fold enrichment (6-mer frequency, TF over GST control), the binding signal [2] was 1.12 fold enrichment (6-mer frequency, TF over GST control) and the binding signal [3] was 1.07 fold enrichment (6-mer frequency, TF over GST control). The binding signal [4] was 1.05 fold enrichment (6-mer frequency, TF over GST control), the binding signal [5] was 1.04 fold enrichment (6-mer frequency, TF over GST control) and the binding signal [6] was 1.01 fold enrichment (6-mer frequency, TF over GST control). The binding signal [7] was 1.01 fold enrichment (6-mer frequency, TF over GST control), the binding signal [8] was 1.02 fold enrichment (6-mer frequency, TF over GST control) and the binding signal [9] was 1.05 fold enrichment (6-mer frequency, TF over GST control).

ATGTGT was tested, and the binding signal [1] was 1.04 fold enrichment (6-mer frequency, TF over GST control), the binding signal [2] was 1.11 fold enrichment (6-mer frequency, TF over GST control) and the binding signal [3] was 1.06 fold enrichment (6-mer frequency, TF over GST control). For the same sequence, the binding signal [4] was 1.03 fold enrichment (6-mer frequency, TF over GST control), the binding signal [5] was 1.03 fold enrichment (6-mer frequency, TF over GST control) and the binding signal [6] was 1.08 fold enrichment (6-mer frequency, TF over GST control). The binding signal [7] was 1.08 fold enrichment (6-mer frequency, TF over GST control), the binding signal [8] was 1.11 fold enrichment (6-mer frequency, TF over GST control) and the binding signal [9] was 1.06 fold enrichment (6-mer frequency, TF over GST control).

For GTTCAT, the binding signal [1] was 1.19 fold enrichment (6-mer frequency, TF over GST control), the binding signal [2] was 1.25 fold enrichment (6-mer frequency, TF over GST control) and the binding signal [3] was 1.19 fold enrichment (6-mer frequency, TF over GST control). The binding signal [4] was 1.1 fold enrichment (6-mer frequency, TF over GST control), the binding signal [5] was 1.13 fold enrichment (6-mer frequency, TF over GST control) and the binding signal [6] was 1.17 fold enrichment (6-mer frequency, TF over GST control). The binding signal [7] was 1.18 fold enrichment (6-mer frequency, TF over GST control), the binding signal [8] was 1.14 fold enrichment (6-mer frequency, TF over GST control) and the binding signal [9] was 1.15 fold enrichment (6-mer frequency, TF over GST control).

With ACTGAA the binding signal [1] was 1.07 fold enrichment (6-mer frequency, TF over GST control), the binding signal [2] was 1.27 fold enrichment (6-mer frequency, TF over GST control) and the binding signal [3] was 1.24 fold enrichment (6-mer frequency, TF over GST control). For the same sequence, the binding signal [4] was 1.11 fold enrichment (6-mer frequency, TF over GST control), the binding signal [5] was 1.2 fold enrichment (6-mer frequency, TF over GST control) and the binding signal [6] was 1.1 fold enrichment (6-mer frequency, TF over GST control). For the same sequence, the binding signal [7] was 1.23 fold enrichment (6-mer frequency, TF over GST control), the binding signal [8] was 1.07 fold enrichment (6-mer frequency, TF over GST control) and the binding signal [9] was 1.09 fold enrichment (6-mer frequency, TF over GST control).
